Screening data from PubChem BioAssay.
Most compounds without a hit are left out; they make up all but 19% or so of the library.
DT40 TDP1 CPT – DT40-hTDP1 cell growth loss with CPT; actives 12% (n = 420,000); Potency, µM (titrated, usually from 46.2 µM), for the others: at the highest dose activity change, negative = growth inhibition, actives largely listed as inhibitors; chicken DT40 Tdp1-/-;hTDP1 cells + 20 nM CPT, ATP luminescence, 48 h; note: potency is the fitted concentration of half-maximal effect; % is set by controls: 0 for no effect and ±100 for the full control effect; nearly all actives have a fitted effect of over 55% in size
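Chicken DT40 Tdp1-/- cells complemented with human TDP1, 400 cells/well, exposed to compounds plus 20 nM camptothecin for at least 48 h at 37 C; viability read as ATP content by CellTiter-Glo luminescence.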
Chronic BCR inh – chronic active BCR signaling inhibition | Potency, µM (top dose mostly 46.1 µM), for inactives: at the top dose activity change, negative = inhibition, usual class: inhibitors | actives 0.05% (n = 340,000) | ABC-DLBCL IkBa-CBG/CBR reporter, luminescence ratio, 4 h | AID 493014; active = well fitted inhibition curve with a large enough effect in the signal ratio, with a control signal flat, not every such curve was filed as active; inconclusive = small, poorly fitted or top-dose-only effect, or effect the other way, or a change in a side signal; the % refers to the signal ratio;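 note: potency is the fitted concentration of half-maximal effect; plate controls were basal doxycycline-induced cells for no effect and cells given 10 µM MG132 for full effect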
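TMD8 ABC-DLBCL cells carrying doxycycline-inducible green luciferase fused to IkappaBalpha plus unfused red luciferase were exposed to compounds (up to 46 uM) for 4 hrs at 37C. Activity came from the overlap-corrected green/red luminescence ratio.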
SW480 rereplic – DNA re-replication induction in SW480 cells | SW480 DNA re-replication, Hoechst DNA content imaging, 48 h | Potency, µM (top dose mostly 46.1 µM), without a hit: at the highest dose re-replication activation, hits mostly activators | actives 1.8% (n = 340,000); note: potency is the fitted concentration of half-maximal effect; % of control where 0% means no effect; nearly all actives have a fitted effect of over 55% in size
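Per well, 250 cells were exposed to pinned compound for 48 hr. Nuclear DNA was visualised with Hoechst (40 min, 37 C) and total object intensity recorded by fluorescence scanning.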
DT40 TDP1 no CPT – qHTS for Inhibitors of human tyrosyl-DNA phosphodiesterase 1 (TDP1): qHTS in cells in absence of CPT. DT40 Tdp1-/- hTDP1 cells, no CPT, ATP luminescence, 48 h. actives 15% (n = 420,000). Potency, µM (top dose mostly 46.2 µM), inactives show at the highest dose activity change, negative = growth inhibition, hits mostly inhibitors. AID 686978, 2013; note: potency is the fitted concentration of half-maximal effect; % is set by controls: 0 for no effect and ±100 for the full control effect; nearly all actives have a fitted effect of over 55% in size
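Stably hTDP1-transfected Tdp1-null chicken DT40 cells were treated with library compounds minus camptothecin and grown for at least 48 hr at 37 °C, after which cellular ATP was quantified by luminescence.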
IL1B secr inh – blocks inflammasome-driven IL-1 beta release | THP-1 LPS/ATP IL-1B secretion, AlphaLISA, 16 h; hits give low values | activity change, % at 57.5 µM | actives 4.7% (n = 360,000); in the data active = activity change below about -50%; inconclusive = mostly about -30% to -49%; note: % is set by controls: 0 for no effect and ±100 for the full control effect
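THP-1 cells pretreated 1 hr with compounds (up to 57.5 uM final), then stimulated with LPS (250 ng/mL final) plus ATP (1.25 mM final); secreted IL-1B measured by AlphaLISA after 16 hr, decreased signal indicating inhibition.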
MCF10A rereplic – inducers of DNA re-replication in MCF 10A breast cells; MCF 10A DNA re-replication, Hoechst nuclear intensity, 48 h; Potency, µM (titrated, usually from 46.1 µM), inactives show at the top dose activity, positive = re-replication, usual class: activators; actives 2.9% (n = 350,000); AID 624296; note: potency is the fitted concentration of half-maximal effect; % of control where 0% means no effect; nearly all actives have a fitted effect of over 50% in size
Active calls of the source: *; [ ] = dose if it differs, or a comment. Unless noted, calls come from the whole dose curve; as a rule, active = well fitted curve in the direction sought with a large enough effect; inconclusive = small, poorly fitted or top-dose-only effect, or another doubt; inactive = no such curve, though single readings can be large; an effect the other way counts as inactive or inconclusive.

Screening Cc1cccc(C)c1NC(=O)CN(C)C(=O)c1ccc(OCc2ccccc2)cc1 returned DT40 TDP1 CPT inconclusive, DT40 TDP1 no CPT inconclusive and IL1B secr inh 9.
`CCN(CC)S(=O)(=O)c1cccc(NC(=O)CNC2CCCCCC2)c1` gave DT40 TDP1 CPT inconclusive, Chronic BCR inh 0%, SW480 rereplic -6%, DT40 TDP1 no CPT inconclusive, IL1B secr inh -28 and MCF10A rereplic 2%.
Screening COc1ccc2nc3oc(C(=O)NCc4ccccc4OC)cc3cc2c1 returned DT40 TDP1 CPT 9% and DT40 TDP1 no CPT 1%.
For N=c1n(CC(=O)c2ccc(Br)cc2)c2ccccc2n1Cc1ccccc1 the results were DT40 TDP1 CPT 5.2µM*, Chronic BCR inh 1%, SW480 rereplic -3%, DT40 TDP1 no CPT 6.5µM*, IL1B secr inh -101* and MCF10A rereplic 12%.
For O=S(=O)(CCN1CCOCC1)c1ccccc1 the results were DT40 TDP1 CPT -3%, Chronic BCR inh 0%, SW480 rereplic -4%, DT40 TDP1 no CPT 9%, IL1B secr inh -6 and MCF10A rereplic -1%.
O=C(NCc1ccco1)/C(=C/c1ccc(C(F)(F)F)cc1)c1nc2ccccc2[nH]1 was read as DT40 TDP1 CPT inconclusive, Chronic BCR inh 11%, SW480 rereplic 21µM*, DT40 TDP1 no CPT inconclusive, IL1B secr inh -73* and MCF10A rereplic 21µM*.
CC1=C(c2ccc(C)c(C)c2)S(=O)(=O)N=C1N1CCC(C(=O)NCCc2ccc(Cl)cc2)CC1 was read as DT40 TDP1 CPT 13µM* and DT40 TDP1 no CPT 7.3µM*.
`O=C(/C=C/c1ccc(Cl)c(Cl)c1)Nc1cccnc1` gave DT40 TDP1 CPT -26%, SW480 rereplic -2%, DT40 TDP1 no CPT -19%, IL1B secr inh -2 and MCF10A rereplic 9%.
`CCN1CCCC1CNC(=O)c1cc2cc(F)ccc2[nH]1` (centres undefined) gave DT40 TDP1 CPT -21%, Chronic BCR inh -8%, SW480 rereplic -18%, DT40 TDP1 no CPT 17%, IL1B secr inh 18 and MCF10A rereplic inconclusive.
Screening C[C@H]1CN=C(Nc2ccccc2)N1CCCC1CCCC1 returned DT40 TDP1 CPT 18µM*, Chronic BCR inh -20%, SW480 rereplic 1%, DT40 TDP1 no CPT 16µM*, IL1B secr inh inconclusive and MCF10A rereplic -2%.
Screening COc1ccc(CCNC(=O)c2ccc3nc(N4CCCCC4)sc3c2)cc1OC returned DT40 TDP1 CPT 18µM*, Chronic BCR inh 17%, SW480 rereplic -5%, DT40 TDP1 no CPT 21µM*, IL1B secr inh 32 and MCF10A rereplic 18%.
COc1ccc(OC)c(/C=N/NC(=O)c2cc3c(OC)cccc3[nH]2)c1 was read as DT40 TDP1 CPT -22%, Chronic BCR inh inconclusive, SW480 rereplic 27%, DT40 TDP1 no CPT inconclusive, IL1B secr inh -29 and MCF10A rereplic inconclusive.
COCCNC(=S)N(CCc1c(C)[nH]c2ccc(F)cc12)Cc1cccs1 was read as DT40 TDP1 CPT inconclusive, Chronic BCR inh inconclusive, SW480 rereplic 0%, DT40 TDP1 no CPT 23µM*, IL1B secr inh inconclusive and MCF10A rereplic 23%.
For CCc1ccc(-n2c3nc(=O)[nH]c(=O)c-3cc3c(C)nn(-c4ccccc4)c32)cc1 the results were DT40 TDP1 CPT 6% and DT40 TDP1 no CPT 10%.
For O=C(c1ccc2c(=O)n3c(nc2c1)CCCCC3)N1CCN(c2ccc(Cl)cc2)CC1 the results were DT40 TDP1 CPT 23µM*, Chronic BCR inh 21%, SW480 rereplic 2%, DT40 TDP1 no CPT 18µM*, IL1B secr inh inconclusive and MCF10A rereplic 18%.
Screening CC(C)C[C@H]1COc2cc(N3CCC[C@H]3CO)ccc2S(=O)(=O)N1 returned DT40 TDP1 CPT -25%, DT40 TDP1 no CPT -18% and IL1B secr inh 6.
Cc1oc(-c2ccc(C(F)(F)F)cc2)nc1CN(Cc1ccccn1)C[C@@H]1CCC(=O)N1 was read as DT40 TDP1 CPT inconclusive, Chronic BCR inh inconclusive, SW480 rereplic 0%, DT40 TDP1 no CPT inconclusive, IL1B secr inh 18 and MCF10A rereplic -4%.
`CCCCOc1ccc(C(=O)Nc2ccncc2)cc1` gave DT40 TDP1 CPT 5.2µM*, Chronic BCR inh inconclusive, SW480 rereplic -3%, DT40 TDP1 no CPT 2.6µM*, IL1B secr inh inconclusive and MCF10A rereplic inconclusive.
Screening CN(C)/C(=C\C(=O)c1ccccc1)C(=O)c1ccccc1 returned DT40 TDP1 CPT -2%, SW480 rereplic 1%, DT40 TDP1 no CPT -7%, IL1B secr inh -5 and MCF10A rereplic 0%.
COCc1cc(O)c(O)c(O)c1-c1c(COC)cc(O)c(O)c1O was read as DT40 TDP1 CPT 5µM* and DT40 TDP1 no CPT 4.5µM*.
`COC(=O)/C=C/C(=O)N1CCN(c2ccccc2C)CC1` gave DT40 TDP1 CPT inconclusive, Chronic BCR inh inconclusive, SW480 rereplic inconclusive, DT40 TDP1 no CPT 16µM*, IL1B secr inh -108* and MCF10A rereplic inconclusive.
`Cc1ccn2c(Nc3c(C)cccc3C)c(-c3ccsc3)nc2c1` gave DT40 TDP1 CPT 21µM* and DT40 TDP1 no CPT 23µM*.
`CCC(CO)Oc1cc(NCc2ccccc2O)c2ncn(C(C)C)c2c1` (centres undefined) gave DT40 TDP1 CPT 15µM*, Chronic BCR inh inconclusive, SW480 rereplic 1%, DT40 TDP1 no CPT 18µM*, IL1B secr inh 0 and MCF10A rereplic -16%.
COc1ccc(-c2cc(C(F)(F)F)n3nc(C(=O)O)c(Cl)c3n2)cc1OC was read as DT40 TDP1 CPT 16% and DT40 TDP1 no CPT -10%.
For Cc1ccccc1CNC(=O)CCC(=O)N1CCOc2ccc(Cl)cc21 the results were DT40 TDP1 CPT -8%, Chronic BCR inh inconclusive, SW480 rereplic 2%, DT40 TDP1 no CPT -14%, IL1B secr inh -17 and MCF10A rereplic 2%.
